Reference: PubChem BioAssay AID1159580 (chemical genetic matrix, 2015)
Several values for one entry are separate records, joined by “and”; a condition that tells them apart may be missing. Identical values can stand only once. Out of some 5,500 compounds screened, about 2,000 (36%) were called active. Inconclusive results (about 18%) are left out. No stated cut-off is given here; in the data, active means normalized growth mostly below about 0.91 (no sharp cut-off); inconclusive means no clear call, values can overlap the other calls; inactive means mostly above about 0.92. Some of the results follow.

Experiment: chemical genetic growth profiling, strain panel (AID 1159580);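 further: tested at 20 µM; growth read once vehicle control cultures reached saturation at 30 °C; 1 = growth at the plate median or of vehicle wells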
Conditions: S. cerevisiae deletion strains, growth OD

Measured: normalized growth

CCCC(=O)Nc1ccc(OCC(O)CNC(C)C)c(C(C)=O)c1 (stereo unspecified)
inactive: locus YAL013W, strain DEP1, stronger effect = lower value 1.02 | locus YAL021C, strain ccr4, stronger effect = lower value 1 | locus YAL026C, strain drs2, stronger effect = lower value 1.03 | locus YAL030W, strain snc1, stronger effect = lower value 1.02 | locus YBL061C, strain skt5, stronger effect = lower value 1.02 | locus YBR009C, strain hhf1, stronger effect = lower value 1 | locus YBR021W, strain FUR4, stronger effect = lower value 1.02 | locus YBR023C, strain chs3, stronger effect = lower value 1.02 | locus YBR171W, strain sec66, stronger effect = lower value 1.02 | locus YBR229C, strain ROT2, stronger effect = lower value 1.01 | locus YBR231C, strain swc5, stronger effect = lower value 1.04 | locus YBR279W, strain paf1, stronger effect = lower value 1.02 | locus YCL011C, strain gbp2, stronger effect = lower value 1.03 | locus YCL016C, strain dcc1, stronger effect = lower value 1.03 | locus YCL029C, strain bik1, stronger effect = lower value 1.02 | locus YCL069W, strain vba3, stronger effect = lower value 1.02 | locus YCR088W, strain abp1, stronger effect = lower value 1.01 | locus YDL005C, strain med2, stronger effect = lower value 1.01 | locus YDL035C, strain GPR1, stronger effect = lower value 1.02 | locus YDL040C, strain nat1, stronger effect = lower value 1 | locus YDL074C, strain BRE1, stronger effect = lower value 1.05 | locus YDL101C, strain DUN1, stronger effect = lower value 1.02 | locus YDL134C, strain PPH21, stronger effect = lower value 1.01 | locus YDL185W, strain tfp1, stronger effect = lower value 1.02 | locus YDL192W, strain arf1, stronger effect = lower value 1.02 | locus YDR001C, strain nth1, stronger effect = lower value 1.02 | locus YDR069C, strain doa4, stronger effect = lower value 1.01 | locus YDR101C, strain arx1, stronger effect = lower value 1.01 | locus YDR137W, strain rgp1, stronger effect = lower value 1.01 | locus YDR150W, strain NUM1, stronger effect = lower value 1.02 | locus YDR159W, strain sac3, stronger effect = lower value 0.984 | locus YDR162C, strain NBP2, stronger effect = lower value 1.01 | locus YDR195W, strain ref2 0.999 | locus YDR297W, strain sur2, stronger effect = lower value 1.01 | locus YDR318W, strain mcm21, stronger effect = lower value 1.02 | locus YDR334W, strain swr1, stronger effect = lower value 1.01 | locus YDR335W, strain msn5, stronger effect = lower value 1.01 | locus YDR388W, stronger effect = lower value 1.01 | locus YDR392W, strain spt3, stronger effect = lower value 0.995 | locus YDR502C, strain sam2, stronger effect = lower value 1.02 | locus YEL003W, strain gim4, stronger effect = lower value 1.02 | locus YEL037C, strain rad23, stronger effect = lower value 1.02 | locus YEL061C, strain CIN8 (second series), stronger effect = lower value 1.04 | locus YEL061C, strain CIN8, stronger effect = lower value 1.01 | locus YER015W, strain faa2, stronger effect = lower value 1.01 | locus YER016W, strain bim1, stronger effect = lower value 1.03 | locus YER110C, stronger effect = lower value 1.02 | locus YER111C, strain swi4, stronger effect = lower value 1.01 | locus YER155C, strain BEM2 (second series), stronger effect = lower value 0.985 | locus YER155C, strain BEM2, stronger effect = lower value 1.02 | locus YER167W, strain BCK2, stronger effect = lower value 1.04 | locus YFR010W, strain ubp6, stronger effect = lower value 1.01 | locus YGL078C, strain dbp3, stronger effect = lower value 1.01 | locus YGL086W, strain mad1, stronger effect = lower value 0.996 | locus YGL167C, strain pmr1, stronger effect = lower value 1.02 | locus YGL173C, strain kem1, stronger effect = lower value 1.02 | locus YGL227W, strain vid30, stronger effect = lower value 1.03 | locus YGL240W, strain doc1, stronger effect = lower value 0.984 | locus YGL248W, strain PDE1, stronger effect = lower value 1.01 | locus YGL253W, strain hxk2, stronger effect = lower value 1.01 | locus YGR078C, strain PAC10, stronger effect = lower value 1.03 | locus YGR135W, strain pre9, stronger effect = lower value 1.02 | locus YGR229C, strain SMI1, stronger effect = lower value 1.03 | locus YGR252W, strain gcn5, stronger effect = lower value 0.965 | locus YHR013C, strain ard1, stronger effect = lower value 1.02 | locus YHR027C, strain rpn1, stronger effect = lower value 1.02 | locus YHR030C, strain SLT2, stronger effect = lower value 1.01 and 1.04 | locus YHR079C, strain IRE1 (second series), stronger effect = lower value 1.02 | locus YHR079C, strain IRE1, stronger effect = lower value 1.01 | locus YHR094C, strain hxt1, stronger effect = lower value 1.01 | locus YHR129C, strain ARP1, stronger effect = lower value 1.01 | locus YHR142W, strain chs7, stronger effect = lower value 1.04 | locus YHR200W, strain rpn10, stronger effect = lower value 1.02 | locus YIL066C, strain RNR3, stronger effect = lower value 1.02 | locus YIL073C, strain SPO22, stronger effect = lower value 1.05 | locus YIL125W, strain kgd1, stronger effect = lower value 1.01 | locus YIR030C, strain dcg1, stronger effect = lower value 1.02 | locus YJL092W, strain hpr5, stronger effect = lower value 1.01 | locus YJL095W, strain BCK1 (second series), stronger effect = lower value 1.02 | locus YJL095W, strain BCK1, stronger effect = lower value 1.03 and 1.01 | locus YJL115W, strain asf1, stronger effect = lower value 1.01 | locus YJL129C, strain trk1, stronger effect = lower value 1.01 | locus YJL134W, strain LCB3, stronger effect = lower value 1.01 | locus YJL154C, strain vps35, stronger effect = lower value 1.01 | locus YJL164C, strain tpk1, stronger effect = lower value 0.999 | locus YJL166W, strain qcr8, stronger effect = lower value 1.01 | locus YJL168C, strain set2, stronger effect = lower value 1.02 | locus YJL187C, strain SWE1 (second series), stronger effect = lower value 1.02 | locus YJL187C, strain SWE1, stronger effect = lower value 1.02 | locus YJR043C, strain POL32, stronger effect = lower value 1.05 | locus YJR066W, strain TOR1, stronger effect = lower value 0.957
